# Records with an inconclusive call do not appear. A call without a number means that no potency is given here. More than one record can exist for a structure, and the calls need not agree. Values without a mark were called inactive. The source made the active and inactive calls. The call rests on the fitted dose curve; in most records, active means well fitted inhibition curve with a large enough effect; inconclusive means small, poorly fitted or top-dose-only effect; inactive means flat fitted curve, though single readings scatter.
# Legend:
# PAD = assay: qHTS profiling for inhibitors of Plasmodium falciparum proliferation (AID 504749); conditions: P. falciparum in erythrocytes, SYBR Green DNA, 72 h; series mostly up to 28.7 µM
# Outline: (§1)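 P. falciparum-infected erythrocytes (0.3% parasitemia, 2.5% hematocrit final) were exposed to compounds for 72 h at 37 C in 5% CO2, then lysed with SYBR Green buffer overnight at room temperature; parasite DNA fluorescence was normalized to artemisinin and DMSO controls.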
# PC15 = assay: as above; conditions: P. falciparum in erythrocytes, SYBR Green DNA, 72 h; series mostly up to 28.7 µM
# Outline: as §1
# PC49 = assay: as above; conditions: P. falciparum in erythrocytes, SYBR Green DNA, 72 h; series mostly up to 28.7 µM
# Outline: as §1
# TAB109 = assay: as above; conditions: P. falciparum in erythrocytes, SYBR Green DNA, 72 h; series mostly up to 28.7 µM
# Outline: as §1
# TAB165 = assay: as above; conditions: P. falciparum in erythrocytes, SYBR Green DNA, 72 h; series mostly up to 28.7 µM
# Outline: as §1
# W2 = assay: as above; conditions: P. falciparum in erythrocytes, SYBR Green DNA, 72 h; series mostly up to 28.7 µM
# Outline: as §1
# CRL-7250 = normal cell line; assay: Cytotoxic Profiling of Annotated Libraries Using Quantitative High-Throughput Screening (AID 1296008); conditions: Five cell lines viability, CellTiter-Glo ATP luminescence, 48-72 h; max response: hits give low values
# Outline: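 Compounds were pin-transferred onto cells and incubated 48 or 72 hr at 37 degree Celsius, 95% humidity. CellTiter-Glo was added, plates sat 10 min at room temperature, then ATP-coupled luminescence was imaged as the viability read-out.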
# PC26 = assay: qHTS profiling for inhibitors of Plasmodium falciparum proliferation (AID 504749); conditions: P. falciparum in erythrocytes, SYBR Green DNA, 72 h; series mostly up to 28.7 µM
# Outline: as §1
# SC27B = assay: as above; conditions: P. falciparum in erythrocytes, SYBR Green DNA, 72 h; series mostly up to 28.7 µM
# Outline: as §1
# TAB113 = assay: as above; conditions: P. falciparum in erythrocytes, SYBR Green DNA, 72 h; series mostly up to 28.7 µM
# Outline: as §1
# Further: nearly all actives have a fitted effect of over 60% in size.
# Potency means the concentration at half of the fitted maximal effect.
compound,measurement,setting,value
COc1cc(C(=O)NS(=O)(=O)c2ccccc2C)ccc1Cc1cn(C)c2ccc(NC(=O)OC3CCCC3)cc12,Potency,PAD,inactive
same,Potency,PC15,inactive
same,Potency,PC49,inactive
same,Potency,TAB109,inactive
same,Potency,TAB165,inactive
same,Potency,W2,7570 nM (active)
same,outcome,CRL-7250,inactive
O=C(O)CO.[NH2-].[NH2-].[Pt+2],Potency,PAD,inactive
same,Potency,PC15,inactive
same,Potency,PC26,inactive
same,Potency,PC49,inactive
same,Potency,SC27B,inactive
same,Potency,TAB109,inactive
same,Potency,TAB113,inactive
same,Potency,TAB165,inactive
same,Potency,W2,inactive
CN(C)CC(C)(C)CNc1nn2c(-c3ccccc3)nnc2cc1C1CCC1,max response,CRL-7250,-13.8%
same,outcome,CRL-7250,inactive
Cc1ccc(NC(=O)C2(c3ccc4c(c3)OC(F)(F)O4)CC2)nc1-c1cccc(C(=O)O)c1,Potency,CRL-7250,187 nM (active)
same,max response,CRL-7250,-5.91%
C[C@H]1C[C@@H]2[C@@H]([C@@H](O)C[C@@]3(C)[C@H]2CC[C@]3(O)C(=O)CO)[C@@]2(C)C=CC(=O)C=C12,Potency,PAD,inactive
same,Potency,PC15,inactive
same,Potency,PC49,inactive
same,Potency,SC27B,inactive
same,Potency,TAB109,inactive
same,Potency,TAB113,inactive
same,Potency,TAB165,inactive
same,max response,CRL-7250,-0.811%
COc1ccc2c(OCc3nnc4ccc(-c5ccccc5)nn34)ccnc2c1,max response,CRL-7250,-1.03%
same,outcome,CRL-7250,inactive
COC(=O)C[C@](O)(CCCC(C)(C)O)C(=O)O[C@@H]1C(OC)=C[C@]23CCCN2CCc2cc4c(cc2[C@H]13)OCO4,Potency,PAD,15.8 nM (active)
same,Potency,PC15,31.6 nM (active)
same,Potency,PC26,19 nM (active)
same,Potency,PC49,0.6 nM (active)
same,Potency,SC27B,28.2 nM (active)
same,Potency,TAB109,25.1 nM (active)
same,Potency,TAB113,15.8 nM (active)
same,Potency,TAB165,100 nM (active)
same,Potency,W2,30.1 nM (active)
same,max response,CRL-7250,3.78%
CCNC(=O)Nc1ccc2ncc(Nc3ccc(C)cc3)nc2n1,max response,CRL-7250,-2.45%
same,outcome,CRL-7250,inactive
COc1cccc(Nc2c(C(N)=O)cnc3c(C)cc(S(=O)(=O)c4cccc(C(=O)N(C)C)c4)cc23)c1,max response,CRL-7250,-20.3%
same,outcome,CRL-7250,inactive
CCOc1ccccc1OCCNC(C)Cc1ccc(OC)c(S(N)(=O)=O)c1 (stereo unspecified),max response,CRL-7250,3.17%
same,outcome,CRL-7250,inactive

# Reference: PubChem BioAssay (NCATS)
